PubChem BioAssay (NCATS)
Values joined by “and” are separate entries in the source; they are usually repeats but may differ in a detail not shown here. Equal values may be shown once. Results filed as inconclusive are left out. Entries that show only a call come without a potency. Active and inactive are the calls of the source. The call rests on the fitted dose curve; in most records, active means well fitted curve in the direction sought with a large enough effect; inconclusive means small, poorly fitted or top-dose-only effect, or another doubt; inactive means no such curve, though single readings can be large; an effect the other way counts as inactive or inconclusive.
Potency means the concentration at half of the fitted maximal effect.

Assay: qHTS of pediatric cancer cell lines to identify multiple opportunities for drug repurposing: Primary screen for OHS-50 cells (AID 1347103); further: nearly all actives have a fitted effect of over 40% in size
Details: OHS-50 osteosarcoma viability, CellTiter-Glo luminescence, 48 h; series mostly up to 57.3 µM
How it was run: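 Cells (500-1,000/well) rested 5 h, then received compounds for 48 h; metabolically active cells were measured by CellTiter-Glo luminescence. Final concentrations spanned up to 46 µM (MIPE, 11-point) or 0.59 nM-46 µM (NPC, 8-point) in primary screens, 11-point in follow-ups.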
In the case of `c1ccc2nc(N3CCNCC3)ccc2c1`, the Potency is reported as “inactive”. For `Clc1ccc(CSC(Cn2ccnc2)c2ccc(Cl)cc2Cl)cc1` (centres undefined), the Potency was 27.6 µM (active). With `C[C@@H]1CC[C@H]2[C@@H](C)C(=O)O[C@@H]3O[C@@]4(C)CC[C@@H]1[C@]32OO4` the Potency was “inactive”. For `CC(=O)OC1(c2ccccc2)CCN(CCc2ccccc2)CC1`, the Potency was 32.4 µM (active). In the case of `O=C1NCN(c2ccccc2)C12CCN(CCCOc1ccc(F)cc1)CC2`, the Potency is reported as 27.6 µM (active). In the case of `Oc1ccc([C@H]2CNCc3c2ccc(O)c3O)cc1O`, the Potency is reported as “inactive”. With `CCO[C@H]1O[C@@H]2OC3(C)CC[C@H]4[C@H](C)CC[C@@H]([C@H]1C)[C@@]24OO3` the Potency was 13.8 µM (active). In the case of `CC(CC(C#N)(c1ccccc1)c1ccccc1)N(C)C` (centres undefined), the Potency is reported as 28.2 µM (active). In the case of `C[C@@H]1C[C@@H]([C@H](O)CC2CC(=O)NC(=O)C2)C(=O)[C@@H](C)C1`, the Potency is reported as 276 nM (active) and 137 nM (active). In the case of `C=CCN1CC[C@]23CCCC[C@H]2[C@H]1Cc1ccc(O)cc13`, the Potency is reported as “inactive”. With `CCS(=O)(=O)C(C)(C)S(=O)(=O)CC` the Potency was “inactive”. In the case of `C[N+]1(C)[C@@H]2CC[C@H]1CC(OC(=O)C(CO)c1ccccc1)C2` (some centres undefined), the Potency is reported as “inactive”. For `Cc1nnc2n1-c1sc(CCc3ccc(CC(C)C)cc3)cc1C(c1ccccc1Cl)=NC2C` (centres undefined), the Potency was 21.9 µM (active). For `C[C@H](CN1CCOCC1)C(C(=O)N1CCCC1)(c1ccccc1)c1ccccc1`, the Potency was 43.4 µM (active). In the case of `O=C(O)CCCCCCNC1c2ccccc2CCc2ccccc21`, the Potency is reported as “inactive”. In the case of `CN(C)C(=S)SSC(=S)N(C)C`, the Potency is reported as 0.347 µM (active). For `O=C(N[C@@H]1N=C(c2ccccc2F)c2cccc3c2N(CC3)C1=O)c1cc2ccccc2[nH]1`, the Potency was “inactive”. With `C[C@]12CC[C@H]3[C@@H](CCC4=CC(=O)CC[C@@]43C)[C@@H]1CC[C@@H]2C(=O)O` the Potency was “inactive”. In the case of `C[C@H](N)[C@H](O)c1ccc(O)c(O)c1`, the Potency is reported as “inactive”. In the case of `O=C(CCCCl)c1ccc(F)cc1`, the Potency is reported as “inactive”. In the case of `CCCCCCCCC(=O)NCc1ccc(O)c(OC)c1`, the Potency is reported as 0.001 µM (active). With `Nc1ccc(N)cc1` the Potency was “inactive”. With `CCOC(=O)NC(O)C(Cl)(Cl)Cl` (centres undefined) the Potency was “inactive”. With `N#Cc1nn(-c2c(Cl)cc(C(F)(F)F)cc2Cl)c(N)c1S(=O)C(F)(F)F` (centres undefined) the Potency was 24.6 µM (active). With `C[C@]12Cc3nonc3C[C@@H]1CC[C@@H]1[C@@H]2CC[C@@]2(C)[C@H]1CC[C@]2(C)O` the Potency was 15.5 µM (active).

Assay: qHTS of pediatric cancer cell lines to identify multiple opportunities for drug repurposing: Primary screen for RD cells (AID 1347104); further: nearly all actives have a fitted effect of over 55% in size
Details: RD rhabdomyosarcoma viability, CellTiter-Glo luminescence, 48 h; series mostly up to 46 µM
How it was run: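 CRCs from 8- or 11-point titrations (lowest final 0.59 nM NPC, 0.78 nM MIPE). Cell viability: CellTiter-Glo after 48 h incubation, 15 min room-temperature development, luminescence imaging.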
With `Cc1nc2ccccc2c(=O)n1-c1ccccc1Cl` the Potency was “inactive”. For `c1ccc2nc(N3CCNCC3)ccc2c1`, the Potency was “inactive”. In the case of `Clc1ccc(CSC(Cn2ccnc2)c2ccc(Cl)cc2Cl)cc1` (centres undefined), the Potency is reported as 23.7 µM (active). For `Nc1ccc(Cl)cc1C(=O)c1ccccc1F`, the Potency was “inactive”. With `CC(=O)OC1(c2ccccc2)CCN(CCc2ccccc2)CC1` the Potency was 62.3 µM (active). With `Oc1ccc([C@H]2CNCc3c2ccc(O)c3O)cc1O` the Potency was “inactive”. In the case of `C[C@]12C=CC(=O)C=C1CC[C@@H]1[C@@H]2CC[C@@]2(C)[C@H]1CC[C@]2(C)O`, the Potency is reported as “inactive”. In the case of `C[C@]12CC[C@H]3[C@@H](CCC4=CC(=O)CC[C@@H]43)[C@@H]1CC[C@@H]2O`, the Potency is reported as “inactive”. For `CC(CC(C#N)(c1ccccc1)c1ccccc1)N(C)C` (centres undefined), the Potency was 54.5 µM (active). For `C[C@@H]1C[C@@H]([C@H](O)CC2CC(=O)NC(=O)C2)C(=O)[C@@H](C)C1`, the Potency was 473 nM (active) and 235 nM (active). In the case of `C=CCN1CC[C@]23CCCC[C@H]2[C@H]1Cc1ccc(O)cc13`, the Potency is reported as “inactive”. For `CCS(=O)(=O)C(C)(C)S(=O)(=O)CC`, the Potency was “inactive”. For `C[N+]1(C)[C@@H]2CC[C@H]1CC(OC(=O)C(CO)c1ccccc1)C2` (some centres undefined), the Potency was “inactive”. In the case of `CC[C@H]1C[C@H]2[C@@H]3CCC4=CC(=O)CC[C@@H]4[C@H]3CC[C@]2(C)[C@H]1O`, the Potency is reported as “inactive”. For `CCC(=O)OC1(c2ccccc2)CCN(C)CC1`, the Potency was “inactive”. With `O=C(O)CCCCCCNC1c2ccccc2CCc2ccccc21` the Potency was “inactive”. For `CCC(=O)O[C@H]1CC[C@H]2[C@@H]3CCC4=CC(=O)CC[C@]4(C)[C@H]3CC[C@]12C`, the Potency was “inactive”. With `CN(C)C(=S)SSC(=S)N(C)C` the Potency was 0.188 µM (active). With `O=C(N[C@@H]1N=C(c2ccccc2F)c2cccc3c2N(CC3)C1=O)c1cc2ccccc2[nH]1` the Potency was “inactive”. For `Cc1ncc2n1-c1ccc(Cl)cc1C(c1ccccc1F)=NC2`, the Potency was “inactive”. In the case of `C[C@]12CC[C@H]3[C@@H](CCC4=CC(=O)CC[C@@]43C)[C@@H]1CC[C@@H]2C(=O)O`, the Potency is reported as “inactive”. For `C[C@H](N)[C@H](O)c1ccc(O)c(O)c1`, the Potency was “inactive”. With `O=C(CCCCl)c1ccc(F)cc1` the Potency was “inactive”. With `CC[C@]1(O)CC[C@H]2[C@@H]3CCC4=CCCC[C@@H]4[C@H]3CC[C@@]21C` the Potency was “inactive”. With `CCCCCCCCC(=O)NCc1ccc(O)c(OC)c1` the Potency was “inactive”. With `O=C(NC(=O)c1c(F)cccc1F)Nc1cc(Cl)c(OC(F)(F)C(F)C(F)(F)F)cc1Cl` (centres undefined) the Potency was “inactive”. In the case of `Nc1ccc(N)cc1`, the Potency is reported as “inactive”. With `CCOC(=O)NC(O)C(Cl)(Cl)Cl` (centres undefined) the Potency was “inactive”. With `CC(Cc1ccccc1)NCc1ccccc1Cl` (centres undefined) the Potency was “inactive”.
